Laboratory results: PubChem BioAssay (Tox21)
Inconclusive results are not listed. A number with no mark means an inactive call. Calls of active or inactive are those of the source. Calls come from the whole dose curve.

Molecular target: Thyrotropin receptor (Homo sapiens) (UniProt P16473)
Experiment: qHTS assay to identify small molecule antagonists of the thyroid stimulating hormone receptor (TSHR) signaling pathway (AID 1259385); note: nearly all actives have a fitted effect of over 20% in size
Conditions: TSHR-HEK293 cAMP HTRF, TSH-stimulated antagonist mode; series mostly up to 92.4 µM; activity change, negative = inhibition: at the top concentration
Text: U.S. Tox21 Program National Center for Advancing Translational Sciences [NCATS] NIH Chemical Genomics Center [NCGC] U.S. Environmental Protection Agency [EPA] National Institutes of Environmental Health Sciences [NIEHS] National Toxicology Program [NTP] U.S. Food and Drug Administration [FDA] Tox21 Assay Overview: TSHR is the receptor for thyrotropin (thyroid stimulating hormone or TSH), a member of the glycoprotein hormone family. TSH is released by the anterior pituitary gland and is the main regulator of thyroid gland growth and development. Upon binding circulating thyrotropin, a G-protein signal cascade activates adenylyl cyclase and […] cAMP concentration is increased. cAMP is a key second messenger involved extensively in cellular signal transduction pathways associated with the majority of G-protein coupled receptors (GPCRs). The activation of these GPCRs by neurotransmitters, lipids, nucleotides, peptides and hormones results in the activation or the inhibition of plasma membrane-bound adenylate cyclase through heterotrimeric G-proteins. A cell-based TSHR assay can be used to screen chemical compounds that modulate TSHR either in agonist or antagonist mode.
Tox21 Assay Protocol Summary: TSHR-Hek293 cells were dispensed at 800 cells/4uL/well in 1536-well white plates using a Multidrop dispenser. After the assay plates were incubated at a 37C/5% CO2 incubator for 18 hrs, 23 nL of compounds dissolved in DMSO, positive controls or DMSO only was transferred to the assay plate by a pin tool, followed by 1 ul medium containing Ro20-1724. For the antagonist mode screening, 1 uL of TSH was added on the top of the cell/compound mixtures to achieve a final agonist concentration of 1.5 ng/mL. After 30 min of incubation at room temperature, 2.5 ul/well of cAMP-d2 and 2.5 ul/well of anti-cAMP-cryptate were added respectively into the assay plates using a Flying Reagent Dispenser. The plates were incubated at room temperature for 1 hr. The fluorescence intensity in the plates was measured using an Envision plate reader. Each test compound was measured at 15 concentrations and in triplicates.
% is set by controls: 0 for no effect and ±100 for the full control effect; potency is the fitted concentration of half-maximal effect.

Sequence of Thyrotropin receptor (Homo sapiens) (P16473 whole entry, looked up): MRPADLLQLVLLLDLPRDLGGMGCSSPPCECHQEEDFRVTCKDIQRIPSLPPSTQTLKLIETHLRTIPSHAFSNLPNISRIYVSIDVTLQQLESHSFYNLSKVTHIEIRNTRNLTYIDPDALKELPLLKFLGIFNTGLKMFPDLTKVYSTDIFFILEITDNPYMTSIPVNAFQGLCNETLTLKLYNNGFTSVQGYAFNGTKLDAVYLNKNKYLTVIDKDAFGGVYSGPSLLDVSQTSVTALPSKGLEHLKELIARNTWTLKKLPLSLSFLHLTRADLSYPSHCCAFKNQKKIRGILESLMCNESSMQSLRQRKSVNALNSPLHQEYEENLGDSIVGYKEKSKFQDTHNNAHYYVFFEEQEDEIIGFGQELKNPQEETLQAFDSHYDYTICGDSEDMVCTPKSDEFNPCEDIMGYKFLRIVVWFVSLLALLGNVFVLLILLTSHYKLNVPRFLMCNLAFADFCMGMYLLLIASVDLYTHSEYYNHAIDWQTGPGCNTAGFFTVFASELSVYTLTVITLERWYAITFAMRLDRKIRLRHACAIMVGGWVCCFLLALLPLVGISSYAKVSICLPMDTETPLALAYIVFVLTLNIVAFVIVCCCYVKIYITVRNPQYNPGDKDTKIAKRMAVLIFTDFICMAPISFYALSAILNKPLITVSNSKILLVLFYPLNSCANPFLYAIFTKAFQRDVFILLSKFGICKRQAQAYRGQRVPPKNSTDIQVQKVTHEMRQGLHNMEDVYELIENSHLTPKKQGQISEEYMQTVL

SMILES | activity change, negative = inhibition | Potency
NC(=O)Nc1ccc(Cl)c(Cl)c1 | -1.88% | 
O=C(O)c1ccc(CO)o1 | -4.56% | 
CC[C@H](NC(=O)c1cc(F)ccc1NS(=O)(=O)c1cccc2cccnc12)c1ccccc1 | -0.385% | 
O=C(CCCCCCCCC#CI)Oc1ccccc1 | 4.5% [at 42.5 µM] | 
O=c1[nH]c2ccc(S(=O)CCN3CCC(Cc4ccc(F)cc4)CC3)cc2o1 (stereo not given) | -3.22% | 
Cc1cc(O)c2c(O)c3c(O)cccc3cc2c1 | -0.807% [at 42.5 µM] | 
CC(CCc1ccc2c(c1)OCO2)NN (stereo not given) | 0.48% [at 42.5 µM] | 
CCOC(=O)CC(=O)C(=O)OCC | 0.174% | 
Cc1ccc(S(=O)(=O)NC2CCCCC2)cc1 | 1.03% | 
COc1cc2[nH]c(=O)[nH]c(=O)c2cc1OC | 1.38% [at 42.5 µM] | 
NC(=O)Nc1ccc(Cl)cc1 | 1.88% | 
C[C@]12CCC(=O)C=C1C=C[C@@H]1[C@@H]2CC[C@@]2(C)[C@H]1CC[C@@]21CCC(=O)O1 | 6.9% [at 42.5 µM] | 
COC(=O)c1cc(Cl)ccc1NS(=O)(=O)C(F)(F)F | 0.489% [at 42.5 µM] | 
CC(=O)[C@H]1CC[C@H]2[C@@H]3C=CC4=CC(=O)CC[C@@]4(C)[C@@H]3CC[C@]12C | -0.478% [at 42.5 µM] | 
COCc1c(C(C)C)nc(C(C)C)c(/C=C/[C@@H](O)C[C@@H](O)CC(=O)O)c1-c1ccc(F)cc1 |  | inactive
CCNC(=O)N1CCN(CCCC(c2ccc(F)cc2)c2ccc(F)cc2)CC1 | -6.32% [at 42.5 µM] | 
O=C1OCCN1/N=C/c1ccc([N+](=O)[O-])o1 | 9.42% [at 42.5 µM] | 
CC1CC(O)CC(C)(C)C1 (stereo not given) | 0.712% | 
COCC(O)CO (stereo not given) | -0.204% | 
N#C[C@@H]1C[C@@H]2C[C@@H]2N1C(=O)[C@@H](N)C12CC3CC(CC(O)(C3)C1)C2 | -0.998% [at 42.5 µM] | 

SMILES | activity change, negative = inhibition | Potency
CC(Cl)C(Cl)Cl (stereo not given) | -2.82% | 
CN1CCN(c2c(F)cc3c(=O)c(C(=O)O)cn4c3c2OCN4C)CC1 | -3.1% [at 19 µM] | 
O=C(O)c1snc(Cl)c1Cl | 4.06% | 
c1ccc(COCc2ccccc2)cc1 | -0.311% | 
O=C(O)C(Cc1cc(I)c(O)c(I)c1)c1ccccc1 (stereo not given) | 2.65% [at 42.5 µM] | 
COC(=O)c1cc(S(N)(=O)=O)ccc1OC | -0.875% [at 42.5 µM] | 
CC(C)(CCl)c1ccccc1 | -0.84% | 
C=CCNc1nc(NCC=C)nc(N2CCN(C(c3ccc(F)cc3)c3ccc(F)cc3)CC2)n1 |  | 9.44 µM (active)
O=C(CCCCCCC(=O)Nc1ccccc1)NO | 8.28% [at 42.5 µM] | 
Cc1ccc(S)cc1 | 2.36% | 
CCCOC(=O)c1ccc(N)cc1 | -0.272% [at 42.5 µM] | 
COC(OC)(C(=O)c1ccccc1)c1ccccc1 | -0.725% | 
CNC(=S)NC | 0.194% | 
NC(=O)N(O)[C@@H]1C=C[C@H](Oc2cccc(Oc3ccc(F)cc3)c2)C1 | -0.0825% | 
CCCCCCCCCCCC[N+](C)(C)CC(=O)[O-] | -0.315% | 
CCCCN(CCCC)C(=S)SSC(=S)N(CCCC)CCCC | -2.53% | 
COc1ccc([C@@H]2Sc3ccccc3NC(=O)[C@@H]2O)cc1 | 2.27% [at 42.5 µM] | 
CN(C)C(=O)Nc1ccc(Oc2ccc(Cl)cc2)cc1 | -5.4% | 
CNC(=O)N(c1ccccc1)c1ccccc1 | 0.217% | 
CCCCOC(=O)CCS | 2.02% | 
